Drawing on PubChem BioAssay (Tox21), this text covers Potency for eight compounds.

Inconclusive results are not listed. Activity calls are given as the source filed them. Unless noted, the call rests on the fitted dose curve.

Assay [1] is described as follows: Nuclear factor erythroid 2-related factor 2/antioxidant responsive element (Nrf2/ARE) small molecule agonists: luciferase reporter gene qHTS assay in human keratinocytes (AID 1919969). Further: nearly all actives have a fitted effect of over 35% in size. Further: potency means the concentration at half of the fitted maximal effect. In general terms: Reporter assays use an easily measured gene product as a stand-in for the process of interest.
Assay [2] has as its target Gonadotropin-releasing hormone receptor (Homo sapiens) (UniProt P30968). The assay is described as follows: Human gonadotropin-releasing hormone receptor (GnRHR) small molecule agonists, calcium flux assay in GnRHR-HEK293 cells (AID 1920063). Further: nearly all actives have a fitted effect of over 35% in size. The gist of the method:
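Agonist activity was measured as intracellular calcium flux in HEK293 cells engineered to stably express human GnRHR. After dye loading for 1 hour at 37 C, compounds in DMSO were added and fluorescence was followed for 3 minutes.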

The target of assay [3] is KiSS-1 receptor (Homo sapiens) (UniProt Q969F8). The assay is described as follows: Human kisspeptin (KISS1R) small molecule agonists, calcium flux assay in KISS1R-HEK293 cells (AID 1920064; active means well fitted curve in the direction sought with a large enough effect in the repeat runs; an effect the other way counts as inactive or inconclusive). The essentials:
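Agonist activity is monitored as intracellular calcium rise in engineered HEK293 cells carrying human KISS1R. Cells are dye-loaded for 1 h at 37 C before compound addition, and fluorescence is recorded for 3 min.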

Assay [4] is described as follows: G protein-coupled receptor (GPCR) small molecule agonists, calcium flux assay: HEK293 wild type cell line counter screen (AID 1920065). The essentials:
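Seed cells, incubate 18 h (37 C, 5% CO2); add calcium dye, 1 h at 37 C; pin-transfer compounds, ATP control or DMSO; read fluorescence 480/540 nm each second for 3 min.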
On the technique in general: A change in cytosolic calcium serves as a functional read-out for many receptors and channels.

Assay [5] in a line: p53 small molecule agonists, cell-based qHTS assay with human liver microsomes (AID 1963577).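 Further: p53 response element beta-lactamase reporter cells with liver microsomes plus NADPH.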 The gist of the method: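 Metabolically competent format: test substances, human liver microsomes and NADPH (both 0.5 mg/mL final) incubated with p53RE-bla cells 16 h at 37 C. Beta-lactamase reporter signal then quantified by fluorescence.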
On the technique in general: qHTS replaces the single test concentration by a dilution series.

Assay [6] is described as follows: p53 small molecule agonists, cell-based qHTS assay with rat liver microsomes (AID 1963578). The essentials: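 Each plate received p53RE-bla cells, then compound, then rat liver microsomes and NADPH (both 0.5 mg/mL final). Plates were held 16 h at 37 C, and beta-lactamase activity was detected with LiveBLAzer over 2 h.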
Assay [7] can be described thus: p53 small molecule agonists, cell-based qHTS assay with human liver microsomes: qHTS cell viability counter screen (AID 1963579). Further: nearly all actives have a fitted effect of over 45% in size. The essentials: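 Tox21 library compounds, delivered from DMSO stocks, were tested on p53RE-bla cells together with 0.5 mg/mL human liver microsomes and 0.5 mg/mL NADPH (final) over 16 h at 37 C; CellTiter-Glo luminescence served as the cytotoxicity measure.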

Assay [8] in a line: p53 small molecule agonists, cell-based qHTS assay with rat liver microsomes: qHTS cell viability counter screen (AID 1963580). Further: nearly all actives have a fitted effect of over 45% in size. The essentials: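 Counter screen for cytotoxicity under metabolic activation: rat liver microsomes and NADPH, 0.5 mg/mL final each, added with compounds to p53RE-bla HCT-116 cells; 16 h at 37 C, then ATP luminescence read.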
Assay [9] is described as follows: p53 small molecule agonists, cell-based qHTS assay: qHTS cell viability counter screen (AID 1963581). Further: nearly all actives have a fitted effect of over 45% in size. The gist of the method: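 Viability was counter-screened in parallel with the p53 agonist reporter by measuring intracellular ATP luminescence in the same HCT-116 p53RE-bla wells after 16 h compound treatment at 37 C.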
The nature of assay [10]: p53 small molecule agonists, cell-based qHTS assay (AID 1963582; active means well fitted activation curve with a large enough effect in the signal ratio in the repeat runs, not every such curve was filed as active; the % refers to the signal ratio). The gist of the method:
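Cells carrying a p53-responsive bla reporter are treated with test compounds for 16 h at 37 C; beta-lactamase activity is then detected with LiveBLAzer B/G FRET substrate after 2 h at room temperature.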

Assay [11] addresses 5-hydroxytryptamine receptor 2A (Homo sapiens) (UniProt P28223). The assay is described as follows: 5-hydroxytryptamine receptor 2A (HTR2A) small molecule antagonists, cell-based qHTS assay (AID 1963586). Further: nearly all actives have a fitted effect of over 45% in size. The gist of the method:
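CHO cells stably expressing human HTR2A were plated for 18 h at 37 C, then loaded with calcium dye for 1 h. Compounds were preincubated 5 min at room temperature before DOI (4 nM solution) was added. Kinetic fluorescence was read for 3 min.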

Assay [12] shares this target. The assay is described as follows: 5-hydroxytryptamine receptor 2A (HTR2A) small molecule agonists, cell-based qHTS assay (AID 1963587). Further: nearly all actives have a fitted effect of over 30% in size. The essentials:
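HTR2A-CHO cells, plated 18 h at 37 C/5% CO2, dye-loaded 1 h at 37 C; compounds in DMSO added by pin tool (agonist mode). Intracellular calcium flux read as kinetic fluorescence on FDSS over 2 min at 1 s intervals.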

In assay [13] the target is Muscarinic acetylcholine receptor M1 (Homo sapiens) (UniProt P11229). The assay is described as follows: Cholinergic receptor muscarinic 1 (CHRM1) small molecule antagonists, cell-based qHTS assay (AID 1963588). Further: nearly all actives have a fitted effect of over 40% in size. Further: potency means the concentration at half of the fitted maximal effect. The gist of the method: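 Compounds were tested at 15 concentrations in three independent runs. Dye-loaded CHRM1-CHO cells were exposed 5 min at room temperature before stimulation by acetylcholine added at 50nM. Intracellular calcium was read kinetically on FDSS for 3 min.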
Sequence of Muscarinic acetylcholine receptor M1 (Homo sapiens) (P11229 whole entry, looked up): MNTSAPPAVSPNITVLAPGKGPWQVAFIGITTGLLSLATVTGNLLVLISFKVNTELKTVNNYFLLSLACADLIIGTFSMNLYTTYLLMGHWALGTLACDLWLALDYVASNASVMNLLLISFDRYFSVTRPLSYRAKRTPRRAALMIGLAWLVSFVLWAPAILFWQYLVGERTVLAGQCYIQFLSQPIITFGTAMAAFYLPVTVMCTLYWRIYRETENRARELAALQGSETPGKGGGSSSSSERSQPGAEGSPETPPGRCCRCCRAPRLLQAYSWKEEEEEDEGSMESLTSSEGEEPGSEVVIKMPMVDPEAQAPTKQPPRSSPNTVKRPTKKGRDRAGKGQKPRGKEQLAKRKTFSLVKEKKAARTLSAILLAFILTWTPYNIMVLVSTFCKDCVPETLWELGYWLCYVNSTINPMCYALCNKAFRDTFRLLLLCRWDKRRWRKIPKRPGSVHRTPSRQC

Assay [14] shares this target. The assay is described as follows: Cholinergic receptor muscarinic 1 (CHRM1) small molecule agonists, cell-based qHTS assay (AID 1963589). Further: nearly all actives have a fitted effect of over 35% in size. The gist of the method: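 Cells were plated and incubated 18 h at 37 C/5% CO2, loaded with calcium dye for 1 h at 37 C, then treated with compounds in DMSO. Fluorescence was recorded kinetically at 1 sec intervals.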
Assay [15] addresses Beta-2 adrenergic receptor (Homo sapiens) (UniProt P07550). The assay is described as follows: Adrenergic beta2 receptor (ADRB2) small molecule antagonists, cell-based qHTS assay (AID 1963592). Further: series mostly up to about 92 µM; nearly all actives have a fitted effect of over 50% in size. The gist of the method:
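Assay format: CHO-ADRB2 cells, 18-20hr seeding at 37C/5% CO2, then compound plus 1nM isoproterenol agonist mix for 0.5hr RT. Homogeneous time-resolved fluorescence cAMP detection after 1hr, expressed as 665/615 nm ratio.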

Assay [16] has as its target D(2) dopamine receptor (Homo sapiens) (UniProt P14416). The assay is described as follows: Dopamine D2 receptor (DRD2) small molecule agonists, cell-based qHTS assay (AID 1963594). Further: nearly all actives have a fitted effect of over 35% in size. The essentials: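 HEK293 cells stably expressing DRD2 were cultured 24 h at 37 C, then given Ro20-1724 (0.1 mM final) and compounds for 10 min at room temperature. NKH477 (200nM) was then added for 30 min. cAMP was read by HTRF.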

For assay [17] the target is unchanged. The assay is described as follows: Dopamine D2 receptor (DRD2) small molecule antagonists, cell-based qHTS assay (AID 1963595; active means well fitted inhibition curve with a large enough effect in the signal ratio in the repeat runs, with a control signal flat; the % refers to the signal ratio). The essentials:
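HTRF cAMP read-out at 665 and 620 nm emission (340 nm excitation). Antagonist mode: compounds were tested against 12 nM quinpirole in DRD2-HEK293 cells, with 200 nM NKH477 raising cAMP and 0.1 mM Ro20-1724 blocking its breakdown.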

The nature of assay [18]: Nuclear factor erythroid 2-related factor 2/antioxidant responsive element (Nrf2/ARE) small molecule agonists: qHTS cell viability counter screen in human keratinocytes (AID 1919968; active means well fitted curve in the direction sought with a large enough effect in the repeat runs; an effect the other way counts as inactive or inconclusive; further: nearly all actives have a fitted effect of over 55% in size). The essentials:
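Cytotoxicity was multiplexed with the Nrf2/ARE luciferase assay in the same wells. Stably transfected HaCaT keratinocytes were treated with test compounds for 23 h at 37 C. Cell viability was then measured by CellTiter-Fluor fluorescence.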

A short description of assay [19]: cAMP Responsive Elements (CRE) small molecule agonists, cell-based qHTS assay (AID 1963590). The gist of the method:
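Cells carrying a CRE-driven beta-lactamase reporter (HEK 293T) are seeded, incubated overnight (18 h), and treated with test compounds for 3 h at 37 C; reporter activity is then detected with a FRET substrate after 2 h at room temperature.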

Assay [20] in a line: cAMP Responsive Elements (CRE) small molecule antagonists, cell-based qHTS assay (AID 1963591; active means well fitted inhibition curve with a large enough effect in the signal ratio in the repeat runs, not every such curve was filed as active; the % refers to the signal ratio). The gist of the method: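 Cells (CRE-bla HEK 293T, DMEM with 10% dialyzed FBS and 25 mM HEPES) are seeded and incubated 18 h. Compounds are added with NKH477 agonist at 0.25 uM final for 3 h, then FRET substrate for 2 h.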

Sequence of KiSS-1 receptor (Homo sapiens) (Q969F8 whole entry, looked up): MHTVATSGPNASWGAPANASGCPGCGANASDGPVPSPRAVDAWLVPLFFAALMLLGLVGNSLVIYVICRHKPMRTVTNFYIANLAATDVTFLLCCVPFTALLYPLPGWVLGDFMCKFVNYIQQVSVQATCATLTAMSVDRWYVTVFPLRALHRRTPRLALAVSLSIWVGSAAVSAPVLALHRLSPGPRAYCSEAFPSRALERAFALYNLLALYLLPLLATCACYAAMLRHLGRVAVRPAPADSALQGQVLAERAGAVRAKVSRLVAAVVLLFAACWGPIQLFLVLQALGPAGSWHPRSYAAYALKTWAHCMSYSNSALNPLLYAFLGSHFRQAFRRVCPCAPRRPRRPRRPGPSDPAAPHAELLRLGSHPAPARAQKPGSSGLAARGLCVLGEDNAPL
Sequence of Beta-2 adrenergic receptor (Homo sapiens) (P07550 whole entry, looked up): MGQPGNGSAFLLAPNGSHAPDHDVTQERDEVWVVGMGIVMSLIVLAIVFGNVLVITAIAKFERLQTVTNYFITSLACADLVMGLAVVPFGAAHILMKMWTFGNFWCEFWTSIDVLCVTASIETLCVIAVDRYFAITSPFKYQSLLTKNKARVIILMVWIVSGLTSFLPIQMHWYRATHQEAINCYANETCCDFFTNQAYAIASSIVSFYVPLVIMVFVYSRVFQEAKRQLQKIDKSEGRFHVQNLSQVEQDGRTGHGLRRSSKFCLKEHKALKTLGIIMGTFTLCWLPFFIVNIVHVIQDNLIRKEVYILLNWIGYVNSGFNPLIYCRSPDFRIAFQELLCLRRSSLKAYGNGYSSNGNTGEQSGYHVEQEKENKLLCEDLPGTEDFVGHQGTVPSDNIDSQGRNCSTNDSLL
Sequence of 5-hydroxytryptamine receptor 2A (Homo sapiens) (P28223 whole entry, looked up): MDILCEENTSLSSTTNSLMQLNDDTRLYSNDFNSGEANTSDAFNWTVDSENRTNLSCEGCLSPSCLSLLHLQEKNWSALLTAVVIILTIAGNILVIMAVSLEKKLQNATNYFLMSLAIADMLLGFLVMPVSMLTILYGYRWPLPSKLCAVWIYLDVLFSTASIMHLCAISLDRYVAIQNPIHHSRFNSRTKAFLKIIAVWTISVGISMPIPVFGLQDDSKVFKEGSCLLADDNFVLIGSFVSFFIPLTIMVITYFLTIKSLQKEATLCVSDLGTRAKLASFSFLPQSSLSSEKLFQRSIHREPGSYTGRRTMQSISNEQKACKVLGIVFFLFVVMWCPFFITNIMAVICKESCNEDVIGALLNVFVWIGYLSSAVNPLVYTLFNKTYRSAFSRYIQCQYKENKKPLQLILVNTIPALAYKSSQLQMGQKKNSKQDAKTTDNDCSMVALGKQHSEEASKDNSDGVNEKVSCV
Sequence of D(2) dopamine receptor (Homo sapiens) (P14416 whole entry, looked up): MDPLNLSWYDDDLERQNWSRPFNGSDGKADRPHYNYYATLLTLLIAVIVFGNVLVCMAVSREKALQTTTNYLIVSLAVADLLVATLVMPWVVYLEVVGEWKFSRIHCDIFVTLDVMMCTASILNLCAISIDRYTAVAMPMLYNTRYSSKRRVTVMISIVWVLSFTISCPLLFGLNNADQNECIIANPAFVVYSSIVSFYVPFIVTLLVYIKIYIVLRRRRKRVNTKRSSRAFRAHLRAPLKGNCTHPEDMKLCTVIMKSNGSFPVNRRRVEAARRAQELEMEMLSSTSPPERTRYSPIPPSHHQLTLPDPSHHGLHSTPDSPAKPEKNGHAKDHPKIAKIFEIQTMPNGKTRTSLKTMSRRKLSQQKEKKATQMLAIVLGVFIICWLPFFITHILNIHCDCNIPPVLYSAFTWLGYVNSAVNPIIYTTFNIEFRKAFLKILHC
Sequence of Gonadotropin-releasing hormone receptor (Homo sapiens) (P30968 whole entry, looked up): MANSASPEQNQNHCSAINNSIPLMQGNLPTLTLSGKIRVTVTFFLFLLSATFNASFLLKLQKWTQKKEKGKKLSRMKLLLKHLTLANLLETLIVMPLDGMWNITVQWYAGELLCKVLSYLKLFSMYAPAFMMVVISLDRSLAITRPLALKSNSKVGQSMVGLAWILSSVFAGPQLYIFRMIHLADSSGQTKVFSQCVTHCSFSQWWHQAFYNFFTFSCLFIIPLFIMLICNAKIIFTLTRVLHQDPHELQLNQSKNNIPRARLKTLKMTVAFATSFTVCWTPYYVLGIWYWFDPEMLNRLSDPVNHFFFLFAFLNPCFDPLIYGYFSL

On to `OC(CCN1CCCCC1)(c1ccccc1)C1CC2C=CC1C2` (configuration not stated), for which the Potency result in [1], in [2], in [3], in [4], in assay [5] and in assay [6] was “inactive” in each case. The Potency entry in assay [7], in assay [8], in assay [9], in assay [10], in [11] and in [12] was “inactive” in each case. In addition, the Potency result in assay [14], in assay [15], in assay [16] and in [17] was “inactive” each time. In addition, in assay [13], the Potency was 0.0013 µM (active).

Turning to `O=C1NCCN1`, the Potency result in assay [18], in [4], in [6], in [7], in assay [8] and in [10] was “inactive” each time. The Potency result in assay [11], in assay [12], in assay [13], in assay [14], in [19] and in [20] was “inactive” throughout. In addition, the Potency entry in assay [15] and in [16] was “inactive” each time.

As to `COc1ccc(OC(F)(F)F)cc1CN[C@H]1CCCN[C@H]1c1ccccc1`, the Potency entry in assay [1], in [2], in assay [3], in assay [4], in assay [5] and in assay [6] was “inactive” throughout. The Potency result in assay [7], in assay [8], in assay [9], in [10], in assay [11] and in [13] was “inactive” each time. Moreover, the Potency result in assay [14] and in assay [15] was “inactive” in each case.

As for `Nc1ccc([N+](=O)[O-])c(N)c1`, the Potency entry in assay [1], in assay [2], in [3], in assay [4], in assay [5] and in assay [6] was “inactive” throughout. Moreover, the Potency result in assay [7], in [8], in [9], in assay [10], in assay [11] and in assay [12] was “inactive” throughout. The Potency entry in assay [13], in [14], in assay [19], in assay [20], in assay [15] and in [16] was “inactive” in each case. Moreover, the Potency result in [17] is “inactive”.

Regarding `C=CC[N+]1([C@H]2C[C@H]3[C@@H]4CC[C@H]5C[C@H](OC(C)=O)[C@@H](N6CCCCC6)C[C@]5(C)[C@H]4CC[C@]3(C)[C@H]2OC(=O)CC)CCCCC1`, the Potency entry in assay [1], in assay [2], in assay [3], in assay [4], in assay [5] and in [6] was “inactive” in each case. Besides, the Potency result in [7], in assay [8], in [9], in assay [10], in assay [12] and in assay [13] was “inactive” throughout. The Potency entry in assay [14], in assay [19], in assay [20], in assay [15], in [16] and in [17] was “inactive” each time.

Regarding `Cc1cc(Nc2ccc(O)cc2)ccc1N`, the Potency in [1] is 43.1 µM (active). Further, the Potency entry in assay [2], in [3], in [4], in assay [5], in [6] and in [7] was “inactive” each time. Moreover, the Potency result in [8], in [9], in assay [10], in [11], in assay [12] and in assay [13] was “inactive” throughout. Also, the Potency entry in assay [14], in assay [19] and in [20] was “inactive” in each case.

In the case of `O=S(=O)(O)c1cc(S(=O)(=O)O)c2c(N=Nc3ccccc3)c(O)ccc2c1`, the Potency entry in [1], in [2], in [3], in assay [4], in assay [5] and in [6] was “inactive” each time. The Potency entry in assay [7], in assay [8], in [9], in assay [10], in assay [12] and in assay [13] was “inactive” in each case. The Potency result in [14], in [19] and in [20] was “inactive” throughout.

In the case of `Cc1ccc(N/N=c2\c(=O)cc/c(=N\Nc3ccc(S(=O)(=O)O)cc3)c2=O)c(C)c1`, the Potency result in assay [1], in assay [2], in assay [3], in assay [4], in [5] and in [6] was “inactive” each time. Moreover, the Potency result in [7], in assay [8], in assay [9], in assay [10], in assay [11] and in assay [12] was “inactive” throughout. In addition, the Potency result in assay [13], in assay [14], in [19], in assay [20], in assay [15] and in [16] was “inactive” throughout. In assay [17], the Potency result is “inactive”.
